These results are taken from PubChem BioAssay AID1423 (NMMLSC, 2008).

SMILES strings stand for the structures. About 750 (0.34%) of roughly 220,000 compounds were called active. The entries come from a sample that favours actives as a whole. Values without a mark were called inactive. No stated cut-off is given here; in the data, active means response below about 60% or above about 140%; inactive means in between.

Chain of Guanine nucleotide-binding protein G(o) subunit alpha (Homo sapiens) (P09471 whole entry, looked up): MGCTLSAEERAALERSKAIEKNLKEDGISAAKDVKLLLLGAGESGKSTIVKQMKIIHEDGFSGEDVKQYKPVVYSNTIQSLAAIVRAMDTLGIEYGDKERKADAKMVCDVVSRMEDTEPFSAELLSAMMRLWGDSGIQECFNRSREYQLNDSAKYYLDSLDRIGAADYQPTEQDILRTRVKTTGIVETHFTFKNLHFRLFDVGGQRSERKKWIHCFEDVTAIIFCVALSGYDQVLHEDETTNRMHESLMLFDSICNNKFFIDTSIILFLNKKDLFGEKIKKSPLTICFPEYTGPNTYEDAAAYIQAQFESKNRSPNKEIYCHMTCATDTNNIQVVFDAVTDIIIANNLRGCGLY

The assay has as its target Guanine nucleotide-binding protein G(o) subunit alpha (Homo sapiens) (UniProt P09471). The assay can be described thus: RGS8-Galphao binding modulators, primary screen, biochemical, multiplexed bead flow cytometry (AID 1423).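 Further: Galphao activated as the GDP aluminium fluoride complex binding bead-coupled RGS8.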 To be noted: at 10 µM, actives lie on both sides. In general terms: Flow cytometry measures light scatter and fluorescence of single cells or particles in a stream.
`Cc1ccc(S(=O)(=O)CC(=O)Nc2c(C)n(C)n(-c3ccccc3)c2=O)cc1`: the response (percent of control binding) was 97.4%. The result for `CC(C)(C)NC(=O)NC(=O)COC(=O)Cc1c(F)cccc1Cl` reads 99.5%; that for `CC(C)(C)C(=O)NNC(=O)c1ccc(Oc2cc(Cl)cc(Cl)c2)o1`, 104%. To `Cn1cc(CCC(=O)N2CCCC(C(=O)c3ccc(C(C)(C)C)cc3)C2)cn1` (centres undefined) belongs 98.1%; to `C=CCOC(=O)C1=C(C)N=C2SCCC(=O)N2C1/C=C/c1ccccc1OC` (centres undefined), 92.4%; to `COc1cc(C2/C(=C(\O)c3ccc4c(c3)CC(C)O4)C(=O)C(=O)N2Cc2ccco2)ccc1O` (centres undefined), 12.8% (active). To `CC(=O)Nc1ccc(N2C(=O)CCC2=O)cc1C` belongs 100%; to `Cc1ccccc1/[N+]([O-])=C/c1ccncc1`, 100%. As to `Cc1ccc(S(=O)(=O)N2CCC(C(=O)N[C@@H](C)C(=O)NCc3ccco3)CC2)cc1`, the response (percent of control binding) was 103%. To `Cc1ccccc1Cn1nc(C)c(NC(=O)C(F)(F)F)c1C` belongs 106%; to `Clc1ccc2nc(-c3ccccc3)nc(C(Cl)Cl)c2c1`, 94.2%; to `Cc1ccc(C(=O)N/C(=C/c2cccs2)C(=O)NCC2CCCO2)cc1` (centres undefined), 103%. `COc1ccc(CC(=O)N/N=C(\C)c2ccccn2)cc1`: the response (percent of control binding) was 72.6%. To `N/C(=N\S(=O)(=O)c1ccc(Cl)cc1)N1CCOCC1` belongs 98.4%. The result for `Cn1c(=NC(=O)C2CC2)sc2cc(F)cc(F)c21` reads 96.6%. On to `COc1ccc(COCC(O)CN2CCC(C(N)=O)CC2)cc1` (centres undefined), for which the response (percent of control binding) is 104%. To `Cc1ccc2c(N)c(C(=O)c3ccccc3)sc2n1` belongs 104%; to `CCOC(=O)C1Sc2[nH]c(=O)sc2C(c2ccc(Cl)cc2)C1C(=O)OCC` (centres undefined), 7.38% (active). In the case of `NC(=O)C1(N2CCCCC2)CCN(C2CC(=O)N(Cc3ccc(N4CCCC4=O)cc3)C2=O)CC1` (centres undefined), the response (percent of control binding) was 97.6%. To `CCc1cc(C(=O)c2ccc(OC)cc2)c(NC(=O)CN2CCN(C)CC2)s1` belongs 107%.

As for `Cc1ccc(OCC(O)CN2CCN(CC(O)COc3ccc(C)cc3Cl)CC2)c(Cl)c1` (centres undefined), the response (percent of control binding) was 165% [activator] (active). With `CCOC(=O)N1CCN(C(=O)COc2ccc(Cl)cc2C)CC1`, the response (percent of control binding) was 101%. For `Cc1cc2nc(C)n(CCCNC(=O)Nc3ccccc3)c2cc1C`, the response (percent of control binding) is 170% [activator] (active).

For the compound `CONC(=O)c1cc(OCC(F)(F)F)ccc1OCC(F)(F)F`, the response (percent of control binding) was 103%. To `CCCC(=O)n1nc(-c2ccccc2)nc1N` belongs 20.9% (active). To `O=C(O)/C=C/c1ccc(OCCCF)cc1` belongs 98%; to `CN1CCN(S(=O)(=O)c2ccc(N3CCN(S(=O)(=O)c4cccs4)CC3)nc2)CC1`, 100%. The result for `O=C(Oc1ccccc1C(=S)N1CCCCC1)c1cc([N+](=O)[O-])cc([N+](=O)[O-])c1` reads 95.2%; that for `N#Cc1nc(-c2ccc(OCc3ccccc3)cc2)oc1NCCCN1CCOCC1`, 99.9%; that for `COc1cc(CCC(=O)OCC(=O)Nc2cccc(S(N)(=O)=O)c2)cc(OC)c1OC`, 95.2%.

Take `CC(C)(O)C#Cc1ccc(C(=O)N2CCC(C(N)=O)(N3CCCCC3)CC2)cc1`: the response (percent of control binding) was 100%.

For `CC[C@H]1OC(=O)[C@H](C)[C@@H](O[C@H]2C[C@@](C)(OC)[C@@H](O)[C@H](C)O2)[C@H](C)[C@@H](O[C@@H]2O[C@H](C)C[C@H](N(C)C)[C@H]2O)[C@](C)(O)C[C@@H](C)[C@@H]2N[C@@H](COCCOC)O[C@H]([C@H]2C)[C@]1(C)O`, the response (percent of control binding) is 85.8%.

For `COc1ccc(C2=NOC(COC(=O)c3ccc4ccccc4n3)C2)cc1` (centres undefined), the response (percent of control binding) is 101%.

On to `COc1ccc(CNCCCO)cc1OC`, for which the response (percent of control binding) was 108%. For the compound `COC(=O)c1cc(NC(=O)C2C3C=CC(C3)C2C(=O)O)cc(C(=O)OC)c1` (centres undefined), the response (percent of control binding) is 100%. The result for `O=C1CCC/C(=N\NC(=O)NC2CCCCC2)C1` reads 100%; that for `CCN(CC)CCOc1ccc2c(c1)C(=NNC(=O)c1ccccn1)c1cc(OCCN(CC)CC)ccc1-2`, 154% [activator] (active).

With `COc1ccc(-c2nc3cnccn3c2NC(C)(C)CC(C)(C)C)cc1O`, the response (percent of control binding) is 98.8%. The result for `C[C@H](NC(=O)c1ccccc1Cl)C(=O)OCCOc1cccc(Cl)c1` reads 105%. Consider `COC(=O)C1=C(C)N(c2ccc(C)cc2)/C(=C/c2ccc(O)cc2)C1=O`, for which the response (percent of control binding) is 99.9%. The result for `Cc1cc(C)cc(N(C(C)C(=O)Nc2c(C)n(C)n(-c3ccccc3)c2=O)S(C)(=O)=O)c1` (centres undefined) reads 104%; that for `Cn1nc(-c2ccccc2)c(CO)c1Sc1ccccc1`, 95.1%; that for `Cc1ccc(N(CC(O)CN2CCCC2)S(=O)(=O)c2ccccc2)cc1` (centres undefined), 97.6%. To `CC1(C)C2CC=C(/C=N/NC(=O)c3ccc(Cl)cc3)C1C2` (centres undefined) belongs 105%; to `COc1ccc(NC(=S)NCC2CCN(c3ccc(OC)cc3)C2)cc1` (centres undefined), 97.5%; to `Cc1ccc(C(=O)C(=S)N2CCOCC2)cc1`, 110%. Regarding `CCOC(=O)c1c(/N=C/C2C(=O)CC(C)(C)CC2=O)sc(C)c1C`, the response (percent of control binding) is 113%. The result for `CC1CC(C)(C)n2c(O)c(N=NC(N)=S)c3cccc1c32` (centres undefined) reads 100%; that for `COc1cc(OC)cc(C(=O)NCCSCc2ccco2)c1`, 97.9%; that for `COc1ccccc1CCNC(=O)CSc1nnc2ccc(-c3cccnc3)nn12`, 92.2%. The result for `O=C(c1ccccc1)C(Cn1cncn1)C(Sc1ccccc1)c1ccccc1` (centres undefined) reads 92.9%; that for `CCOc1ccccc1NC(=O)c1cc(S(=O)(=O)N2CCC3(CC2)OCCO3)ccc1F`, 33% (active). The result for `CCOC(=O)CCNC(=O)N1CCCC(C(=O)c2ccccc2SC)C1` (centres undefined) reads 90.6%; that for `Cc1cc(NC(=O)COc2ccc(Cl)cc2Cl)n(CCC#N)n1`, 99.5%.
